Shown are actives, neighbours in structure and some others; about 6.8% of the full set was active somewhere.
C diff HTS: inhibitors of Clostridium difficile growth; Clostridium difficile clinical isolate growth, OD600, 24 h; hits give low values; growth activity, negative = inhibition, % at 16 µg/mL (by protocol); actives 0.25% (n = 86,000);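 active means mean growth activity at or below -80% and every replicate also at or below -80%; inconclusive means mean at or below -80% but some replicate above -80%; inactive means mean growth activity above -80%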;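 further: 0% = DMSO wells and -100% = levofloxacin 16 µg/mL wells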
Pf Dd2 inh: blocks growth of Plasmodium falciparum Dd2 parasites; AID 1159554; P. falciparum Dd2 growth, SYBR Green, 72 h; hits give low values; activity change, % at 10 µM; actives 2.3% (n = 94,000); in the data active means activity change below about -80%; inconclusive means no clear call, values can overlap the other calls
T cruzi growth-1: blocks T. cruzi growth in NIH3T3 culture | T. cruzi beta-gal in NIH3T3, GalScreen luminescence, 90 h | inhibition, % at 8.34 µM | AID 624255 | actives 5.9% (n = 77,000);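 active means mean inhibition above about 93%, with at least 55% of replicates each passing it, limit read from the data, passing the limit was not always enough; inconclusive means only one of those two conditions holds; inactive means neither condition holds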
T cruzi growth-2: Trypanosoma cruzi proliferation inhibition | actives 72% (n = 5,600) | shares compounds with T cruzi growth-1 | inhibition, % at 8.35 µM | AID 651739 | T. cruzi beta-gal in NIH3T3, GalScreen luminescence, 90 h;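 active means mean replicate inhibition above about 95% and at least 55% of replicates individually reaching it, limit read from the data; inconclusive means only one of the two criteria is met; inactive means neither criterion is met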
T cruzi growth-3: blocks T. cruzi growth in NIH3T3 host cells; shares compounds with T cruzi growth-1; T. cruzi beta-gal in NIH3T3, GalScreen luminescence, 90 h; inhibition, % at 2.09 µM; actives 21% (n = 5,600); AID 651740;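 active means mean inhibition above about 95%, with at least 55% of replicates also reaching it, limit read from the data; inconclusive means meets just one of the two conditions; inactive means meets neither condition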;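 further: plate controls were neutral control median for no effect and positive control median for full effect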
3T3 cytotox: kills mouse NIH/3T3 fibroblasts; shares compounds with T cruzi growth-1; NIH/3T3 viability, CellTiter-Glo ATP luminescence, 90 h; cytotoxicity (signal decrease), % at 8.35 µM; actives 14% (n = 5,600); AID 651742;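 active means mean signal decrease across replicates above about 35% based on untreated-well scatter, with enough replicates individually passing, limit read from the data; inconclusive means no rule stated though some were filed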;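 further: 0% = median of neutral control wells and 100% = median of positive control wells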
3T3 cytotox 2: kills mouse NIH/3T3 fibroblasts; shares compounds with T cruzi growth-1; NIH/3T3 viability, CellTiter-Glo ATP luminescence, 90 h; inhibition, % at 24.9 µM; actives 56% (n = 5,600); AID 651744;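 active means mean loss of cell viability signal at or above a set limit, and enough replicates individually reaching it; inconclusive means meets only the mean limit or only the replicate share; inactive means meets neither condition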;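 further: 0% = median of neutral control wells and 100% = median of positive control wells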
Active calls of the source: *; ? = inconclusive; / = not tested or not shown.

SMILES | C diff HTS | Pf Dd2 inh | T cruzi growth-1 | T cruzi growth-2 | T cruzi growth-3 | 3T3 cytotox | 3T3 cytotox 2
C[C@@H]1CN([C@H](C)CO)C(=O)c2cccc(NC(=O)Nc3ccc(F)cc3)c2O[C@H]1CN(C)C(=O)Nc1ccc(F)cc1 | 6 | 7 | 35 | / | / | / | /
COc1ccc2c3c(n(C)c2c1)[C@H](CO)N(CC1CCCCC1)CC31CCN(C(C)=O)CC1 | 5 | -52 | / | / | / | / | /
O=C(N[C@@H]1CC[C@@H](CCNS(=O)(=O)c2ccc(F)cc2)O[C@@H]1CO)C1CCC1 | 3 | 16 | 7 | / | / | / | /
O=C1CNC[C@H]2[C@H](c3ccc(-c4ccccc4F)cc3)[C@H](CO)N12 | -1 | -50 | / | / | / | / | /
C[C@H](CO)N1C[C@H](C)[C@H](CN(C)Cc2ccccc2)Oc2c(NC(=O)c3ccncc3)cccc2C1=O | 5 | -2 | 70 | / | / | / | /
COc1ccccc1S(=O)(=O)N(C)C[C@H]1Oc2cc(C#CCC3CCCC3)ccc2S(=O)(=O)N([C@@H](C)CO)C[C@@H]1C | 2 | -55 | / | / | / | / | /
Cc1cccc(S(=O)(=O)N2CC[C@@H]3[C@H]2c2cc(-c4cccc(C#N)c4)ccc2N(C)[C@H]3CO)c1 | 4 | 1 | 83 | / | / | / | /
CS(=O)(=O)Nc1ccc2c(c1)[C@H]1C[C@H](CC(=O)NCCN3CCCCC3)O[C@@H](CO)[C@H]1O2 | -4 | 22 | / | / | / | / | /
C[C@H]1CN([C@@H](C)CO)C(=O)CCCn2nncc2CO[C@@H]1CN(C)C | -2 | 27 | -6 | / | / | / | /
CO[C@@H](CN(C)C(=O)C1CCOCC1)[C@H](C)CN(C(=O)Nc1ccc(C(F)(F)F)cc1)[C@@H](C)CO | / | 10 | 69 | / | / | / | /
C[C@@H]1CN([C@H](C)CO)C(=O)Cc2cc(NC(=O)CCC(F)(F)F)ccc2O[C@@H]1CN(C)Cc1ccc(Oc2ccccc2)cc1 | 14 | -21 | 30 | / | / | / | /
C[C@H](CO)N1C[C@H](C)[C@H](CN(C)Cc2cccc(C(=O)O)c2)OCc2ccccc2-c2c(n(C)c3ccccc23)C1=O | 1 | 49 | -16 | / | / | / | /
COC(=O)C[C@H]1CC[C@@H]2[C@H](COc3ccc(NC(=O)Nc4cccc(C#N)c4)cc3C(=O)N2C)O1 | 5 | 10 | -9 | / | / | / | /
C[C@H](CO)N1C[C@H](C)[C@H](CN(C)S(C)(=O)=O)Oc2c(NS(=O)(=O)c3ccc(Cl)cc3)cccc2C1=O | -1 | 9 | 4 | / | / | / | /
C[C@H]1CN([C@@H](C)CO)C(=O)c2cc(C#CCc3ccccc3)cnc2O[C@@H]1CN(C)C(=O)C1CC1 | / | -31 | 31 | / | / | / | /
O=C(C[C@H]1CC[C@H]2[C@@H](COC[C@@H](O)CN2C(=O)Nc2cc(Cl)cc(Cl)c2)O1)NCC1CC1 | 10 | -10 | / | / | / | / | /
CN(C)C(=O)c1cccc(-c2ccc([C@H]3[C@@H](CO)N4CCCCN(CCC(F)(F)F)C[C@H]34)cc2)c1 | 4 | -17 | 103* | 99* | 72 | -22 | 29
CCNC(=O)c1cc2c(c(-c3cccc(-c4ccncc4)c3)n1)[C@@H](CCO)N(S(=O)(=O)CC)C2 | 0 | 12 | / | / | / | / | /
C[C@H]1CN([C@@H](C)CO)S(=O)(=O)c2ccc(-c3cccc(F)c3)cc2O[C@@H]1CN(C)C(=O)c1cccc(F)c1 | 8 | -54 | 83 | / | / | / | /
C[C@H]1CN([C@@H](C)CO)C(=O)c2cc(NS(=O)(=O)c3ccc(Cl)cc3)ccc2O[C@@H]1CN(C)Cc1ccc(Oc2ccccc2)cc1 | 61 | 6 | ? | 108* | 37 | 29 | 105*
C[C@H](CO)N1C[C@H](C)[C@@H](CN(C)Cc2ccc(C(=O)Nc3ccccc3N)cc2)Oc2c(NC(=O)Nc3ccc4c(c3)OCO4)cccc2C1=O | / | -88* | 107* | 103* | 88 | -1 | 54*
CC(=O)N(C[C@@H]1N[C@@H](CO)[C@@H]1c1ccc(-c2ccccc2)cc1)C(C)C | -8 | 1 | 12 | / | / | / | /
C[C@@H]1CCCCO[C@@H](CN(C)Cc2ccncc2)[C@H](C)CN([C@H](C)CO)C(=O)c2cc(NS(C)(=O)=O)ccc2O1 | 1 | 32 | 102* | -25 | -13 | 8 | 12
COc1ccc(-c2ccc3c(c2)[C@@H]2[C@@H](CCN2C(=O)C2CCCCC2)[C@@H](CO)N3C)cc1 | -12 | -62 | 99* | 92 | 108* | 6 | 106*
Cc1ccccc1S(=O)(=O)N1C[C@@H](O)COC[C@@H]2O[C@H](CC(=O)N3CCN(C)CC3)CC[C@H]21 | -4 | / | ? | -27 | -15 | -5 | 2
SMILES | C diff HTS | Pf Dd2 inh | T cruzi growth-1 | T cruzi growth-2 | T cruzi growth-3 | 3T3 cytotox | 3T3 cytotox 2
COc1cccc(NC(=O)N2C[C@H](O)COC[C@@H]3O[C@@H](CC(=O)NC4CCCC4)CC[C@H]32)c1 | / | 4 | 12 | / | / | / | /
COc1ccc(-c2ccc3c(c2)[C@@H]2[C@@H](CCN2C(=O)c2ccc4c(c2)OCO4)[C@H](CO)N3)cc1 | -5 | -52 | 24 | / | / | / | /
Cc1cccc(S(=O)(=O)N2CCCCN3[C@H](C2)[C@@H](c2ccc(C#CC(C)C)cc2)[C@@H]3CO)c1 | -7 | -34 | ? | 101* | 112* | 47* | 98*
O=S(=O)(Cc1ccccc1)N1CCCCN2[C@H](CO)[C@H](c3ccc(-c4ccc(F)cc4)cc3)[C@@H]2C1 | 36 | 10 | 100* | 99* | 75 | 27 | 105*
CO[C@H]1CN(C)C(=O)c2cc(NC(=O)NC(C)C)ccc2OC[C@H](C)N(C(=O)C2CCC2)C[C@H]1C | / | -14 | 6 | / | / | / | /
COc1ccc(NC(=O)Nc2ccc3c(c2)[C@H]2C[C@@H](CC(=O)NC4CCCC4)O[C@@H](CO)[C@H]2O3)cc1 | / | 14 | -3 | / | / | / | /
C[C@H](CO)N1C[C@H](C)[C@H](CN(C)S(=O)(=O)c2cccs2)Oc2ncc(-c3cc4ccccc4o3)cc2C1=O | 15 | -75 | 123* | 110* | 75 | 35* | 15
CO[C@H]1CN(C)C(=O)c2cc(NC(=O)c3cc(C)on3)ccc2OC[C@@H](C)N(CC2CC2)C[C@@H]1C | / | -30 | 20 | / | / | / | /
COc1ccccc1S(=O)(=O)N(C)C[C@@H]1Oc2cc(C#CCC(C)C)ccc2S(=O)(=O)N([C@@H](C)CO)C[C@H]1C | 8 | -89* | ? | 97* | 108* | 24 | 41*
C[C@@H]1CN([C@@H](C)CO)C(=O)c2c(c3ccccc3n2C)-c2ccccc2CO[C@H]1CN(C)Cc1ccc(Oc2ccccc2)cc1 | 51 | -78 | / | / | / | / | /

Screens deposited in PubChem BioAssay by Broad Institute.
